Values without a mark were called inactive. Calls of active or inactive are those of the source.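 The calls were made as follows: active = growth inhibition above 50% at the single 2 µM test dose, taken to imply half-maximal potency below 2 µM; inactive = the rest.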

The nature of the assay: antimalarial activity against Dd2 strain (AID 2302).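 Also: 0% = DMSO untreated growth and 100% = chloroquine plus artemisinin killed control.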 To be noted: P. falciparum Dd2 in RBCs, LDH growth readout, 72 h; at 2 µM; stronger effect = higher value.
On to `O=C(NCCCCCN1CCC(c2c[nH]c3ccccc23)CC1)c1ccc(Cl)c(Cl)c1`, for which the growth inhibition was 10%.
As to `COc1cc(Cc2cnc(N)nc2N)cc(OCCCCCC(N)=O)c1OC`, the growth inhibition was -3%.
In the case of `O=C(/C=C/c1ccc(C(F)(F)F)cc1)NCCCCCN1CCN(C(=O)Nc2ccc(F)c(Cl)c2)CC1` it was -6%; in that of `O=C(NC1CC1)c1ccc(N2CCC(COc3cccc(F)c3)CC2)nc1`, 88% (active).
Turning to `O=C(Nc1cccc(CN2CCCN(Cc3ncc[nH]3)CC2)c1)c1cc2ccccc2s1`, the growth inhibition was 35%.
Consider `O=c1cc(NCCCNCc2cc3c(Cl)cc(Cl)cc3[nH]2)[nH]c2ccccc12`, for which the growth inhibition is -2%.
`COc1ccc(CNCc2ccc(-c3cccc(-c4nc5c(C)cccc5[nH]4)c3)cc2)cc1`: the growth inhibition was 101% (active).
As for `CN(C)Cc1cccc(CNC(=O)c2sccc2OCc2ccc(Cl)cc2)c1`, the growth inhibition is 88% (active).
Take `COc1cc2nc(SCC(C)C)n(CCCn3ccnc3)c(=N)c2cc1OC`: the growth inhibition is 78% (active).
As to `CCOc1ccc2nc(C)cc(NN=Cc3cccc(F)c3)c2c1`, the growth inhibition is 23%.
Regarding `O=C(NC1CC1)c1ccc(N2CCC(Cc3ccccc3)CC2)c([N+](=O)[O-])c1`, the growth inhibition was 83% (active).
On to `O=S(=O)(ON=C1CCc2ccccc21)c1ccc(Cl)cc1`, for which the growth inhibition was 79% (active).
On to `CCc1cn2c3c(cc(C(=O)N[C@@H](Cc4cccc(F)c4)[C@H](O)CNC4CCOCC4)cc13)N(C)S(=O)(=O)CC2`, for which the growth inhibition is 97% (active).
In the case of `COc1ccc(Cl)cc1NC(=O)C(C)Nc1ccc(-c2ccccc2)cc1` (stereo not given) it was 89% (active).
The value for `CC(Cc1ccc(OCCCCOc2ccccc2)cc1)NCCc1ccc(Oc2ccccc2)cc1` (stereo not given) was 95% (active); that for `OCCN1CCN(Cc2ccc(-c3cccc(-c4nc5ccc(C(F)(F)F)cc5[nH]4)c3)cc2)CC1` was 83% (active); that for `CCN(CC)CCN(Cc1ccc(-c2ccc(C(F)(F)F)cc2)cc1)C(=O)Cn1cc(CCCCc2cccc(F)c2F)c(=O)c2ccccc21` was 22%.
The value for `O=c1c(NCCCN(Cc2ccc(F)cc2)c2ccccn2)c(NCc2cccnc2)c1=O` was 92% (active).
Turning to `COc1ccc(-c2ccc(NC(=O)c3ccc(F)cc3)cc2)cc1CN1CCCN(C)CC1`, the growth inhibition was 35%.
`O=C(Nc1cncc(NC(=O)c2ccc(Cl)c(Cl)c2)c1)c1ccc(Cl)c(Cl)c1`: the growth inhibition was 70% (active).
As to `CCn1cnc2c(Nc3cccc([N+](=O)[O-])c3)nc(N3CCC(N4CCCCC4)CC3)nc21`, the growth inhibition is 35%.
The value for `NC1CCN(c2nc(NCCCc3ccc(O)cc3)nc(NCc3ccccc3-c3ccc(C(F)(F)F)cc3)n2)CC1` was 88% (active); that for `CC(C)CNC(=O)c1cncc(-c2cccc(CNC3Cc4ccccc4C3)c2)c1` was 19%; that for `CC(C)COc1ccc(Cl)cc1Cc1nc(-c2nc3nc(N4CCN(C)CC4)ccc3[nH]2)cs1` was 27%.
The value for `COc1cc(OC)cc(C(=O)Nc2nc(-c3ccccn3)cs2)c1` was 72% (active); that for `O=C(Nc1ccccc1)Nc1ccc(-c2cccc(-c3nc4ccc(C(F)(F)F)cc4[nH]3)c2)cc1` was 73% (active).
In the case of `CN(CCCCCN1CCC(NC(=O)Nc2ccc(Oc3ccccc3)cc2)C1)C(=O)/C=C/c1ccc(Cl)c(Cl)c1` (stereo not given), the growth inhibition was 14%.
Regarding `CCCCNCc1ccc(-c2nc(CN(C(=O)Nc3cc([N+](=O)[O-])ccc3F)C3Cc4ccccc4C3)cs2)cc1`, the growth inhibition was 13%.
On to `Cc1cc(NC(=O)Nc2ccc3nccc(N4CCN(C)CC4)c3c2)ccc1Br`, for which the growth inhibition is 100% (active).
The value for `CS(=O)(=O)c1cccc(-c2cnc(N)c3cc(-c4cccc(F)c4)ccc23)c1` was 13%.
Regarding `CC(C)Cn1c(Sc2ccc(C#N)c([N+](=O)[O-])c2)nnc1-c1ccccc1Cl`, the growth inhibition is 46%.
As to `Cc1cc(C(=O)Nc2nc(-c3ccccn3)nc3ccsc23)no1`, the growth inhibition was 90% (active).
Regarding `Cc1cc(N(CCO)CCCN2CCCCC2)nc(Nc2ccc(Cl)cc2)n1`, the growth inhibition is 18%.
For the compound `Cc1cccc(Cl)c1Nc1nnc(-c2cccc(C(=O)NC[C@@H]3CC[C@H]4C[C@@H]3C4(C)C)c2)o1`, the growth inhibition is 69% (active).
Take `C=CCOC(=O)N1CCC(CNCc2cccc(-c3cccc(-c4nc5c(C)cccc5[nH]4)c3)c2)C1` (stereo not given): the growth inhibition was 69% (active).
On to `CCC1CCCCN1S(=O)(=O)c1ccc(NC(=O)c2cc(C)on2)cc1` (stereo not given), for which the growth inhibition was 53% (active).
Regarding `COc1ccc(-c2ccc(S(=O)(=O)Nc3cc4c(cc3OC(C)C)CCNCC4)cc2)cc1`, the growth inhibition was -1%.
For the compound `Cc1cccc(C(=O)Nc2ccnc(N3CCC(N(C)Cc4cccc(O)c4)CC3)c2)c1`, the growth inhibition is 41%.
As to `CN1CCC(C(=O)Nc2cccc(-c3cccc(-c4nc5ccc(F)cc5[nH]4)c3)c2)CC1`, the growth inhibition was 27%.
On to `Cc1cnc(Nc2ccccc2)nc1N[C@@H](CCCN)C(=O)Nc1ccccc1`, for which the growth inhibition was 0%.

For the origin of these results see PubChem BioAssay.
